Measured values from PubChem BioAssay (NCI).
About 83,000 compounds went through this panel and 20% of them were active in at least one assay; those are over-represented in the sample as a whole.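 Growth was measured after 48 h exposure to one concentration of compound in 96-well plates. Values under 10 count as active.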 Unmarked numbers belong to inactive results. Active and inactive are the calls of the source.

The compounds below were run on NCI-H522 lung (assay: NCI-60 one-dose screen, 48 h (100 = growth as untreated, 0 = no growth, -100 = all killed)). Settings: 10 µM.
Method: Growth inhibition of the NCI-H522 human Non-Small Cell Lung tumor cell line is measured as a screen for anti-cancer activity. Cells are grown in 96 well plates and exposed to the test compound for 48 hours. Compounds are tested at a single concentration, which is 10^-5 M for most compounds. The reported endpoint is percent growth (GI% or GIPRCNT), where numbers from 0 - 100% represent growth inhibition, and numbers from -100% - 0 represent cell death. For example, a value of 40 represents 60% growth inhibition. A value of 0 means no net growth occurred over the course of the experiment. A value of -40 indicates 40% of cells at the beginning of the experiment died by the end of the experiment. A value of -100 means all cells are dead at the end of the experiment.
NCI-60 Human Tumor Cell Lines Screen was performed using the standard one-dose NCI protocol, which is described in more detail at https://dtp.cancer.gov/discovery_development/nci-60/default.htm.
Compounds with GIPRCNT values below 10 were considered active. Activity score was based on GIPRCNT using the following formula: […]
Score is 0 for GIPRCNT values of 100 or above, 50 for GIPRCNT values of 0, and 100 for GIPRCNT values of -100.

Compound | growth
COc1ccc2c(c1)C(=O)/C(=C/c1cccc(OCC(=O)c3ccc([N+](=O)[O-])cc3)c1)CO2 | -53.4% (active)
COc1nc2c(c(=O)n1C)CN(c1ccccc1)C(=O)C(C)N2 (stereo not given) | 84.6%
CCOC(=O)c1cc(C(=O)c2cc(OC)c(OC)c(OC)c2)n2nc(C)ccc12 | 3.82% (active)
CC(C)(C)OC(=O)CC(S(=O)(=O)c1ccccc1)S(=O)(=O)c1ccccc1 | -36.4% (active)
CC(C)(C)OC(=O)CN1CCc2c(sc3ncnc(N/N=C/c4ccccc4Br)c23)C1 | 53.4%
COc1cc(-c2nn(-c3cccc(NC(=O)CCNc4ccc(N5CCOCC5)cc4)c3)cc2-c2ccncc2)ccc1Cl | 11.9%
CCNCC(=O)Nc1ccc(C(=O)OCC)cc1 | 88.7%
CCOC(=O)C1C(C(=O)OCC)C2C(=O)C3C(C(=O)OCC)C(C(=O)OCC)C3C(=O)C12 (stereo not given) | 104%
Cn1c2ccccc2c2c3[nH][nH]c(=O)c3c3c4ccccc4[nH]c3c21 | 4.72% (active)
OCC1OC(n2cnc3c(NCc4ccco4)ncnc32)C(O)C1O (stereo not given) | 23.8%
COc1ccc2nc3cc(Cl)ccc3c(NCCCNCCO)c2c1 | -86.5% (active)
CC(=O)Nc1ccc(S(=O)(=O)c2ccnc3cc(Cl)ccc23)cc1 | 28.1%
C=CCN(CC=C)C(=O)[C@H](CC)[C@@H]1CC[C@@H](C)[C@@H]([C@H](C)[C@@H](O)[C@@H](C)C(=O)[C@H](CC)C2O[C@]3(C=C[C@@H](O)[C@]4(CC[C@@](C)([C@H]5CC[C@](O)(CC)[C@H](C)O5)O4)O3)[C@H](C)C[C@@H]2C)O1 (stereo not given in full) | -2.7% (active)
O=C(Nc1cccc2c1CCCC2)c1cc2ccccc2cc1O | 18.8%
CC(=O)[C@H]1CC[C@]2(C)[C@@H]1CC[C@@H]1[C@@]3(C)CC(CCC#N)(CCC#N)C(=O)C(C)(C)[C@@H]3CC[C@]12C | 94.1%
COc1ccc(-c2onc(N)c2-c2cc(OC)c3c(c2)OCO3)cc1 | 9.81% (active)
c1cncc(-c2csc(-c3c[nH]c4ccccc34)n2)c1 | 73.5%
c1ccc(/C(=N\Nc2ccc3ccccc3n2)c2ccccn2)cc1 | -2.13% (active)
O=S(=O)(NCCCNc1nccc(-c2cn(-c3ccccc3)nc2-c2ccc(Cl)c(O)c2)n1)c1ccccc1 | 65.6%
S=C(SSC(=S)N(c1ccccc1)c1ccccc1)N(c1ccccc1)c1ccccc1 | 81.1%

Compound | growth
Cc1ccc(S(=O)(=O)N(C)CCCCCC(=O)O)cc1 | 90%
CSc1ccc(-c2cc(-c3ccc(NC(=O)CCCN4CCCC4)cc3)nc(-c3ccc(NC(=O)CCCN4CCCC4)cc3)c2)cc1 | 62.5%
CC(=O)OC/C=C(/C)C[P+](c1ccccc1)(c1ccccc1)c1ccccc1 | 74.6%
COc1cc(C(=O)/C(C)=C/c2c[nH]c3ccccc23)cc(OC)c1OC | -19.4% (active)
CC(C)(C)OC(=O)CN1CCc2c(sc3ncnc(N/N=C/c4cccc5ccccc45)c23)C1 | 32.8%
O=C(Nc1ccc(OCc2nnc(-c3ccc(Cl)cc3)o2)c(F)c1)Nc1ccc(Cl)c(C(F)(F)F)c1 | -33.8% (active)
CCOC(=O)c1cc(C(=O)c2cc(OC)cc(OC)c2)n2nc(C)ccc12 | -10.9% (active)
COc1cc2ncnc(NC3CCC(O)CC3)c2cc1OC (stereo not given) | 81.6%
O=C(N/N=C/c1c(Cl)cccc1Cl)c1ccccc1Nc1cccc(C(F)(F)F)c1 | 84.9%
COc1cc(C2CC(c3ccc4c(c3)OCO4)=NN2c2ccccc2)cc(OC)c1OC (stereo not given) | 73.4%
Nc1ncc(-c2cnn(C3CCNCC3)c2)cc1-c1nc2ccccc2o1 | 19.7%
CCOC(=O)/C(=C(\C)N)C1CC(=O)NC1=O (stereo not given) | 102%
Cc1c[nH]c(=O)n(Cc2nnc(CCC(=O)c3nc4ccccc4[nH]3)o2)c1=O | 12.7%
CC(=O)COc1ccc(Cl)cc1Cl | 107%
COc1cc2c(Nc3ccc(-c4ccc(N)cc4)cc3)ncnc2c(OC)c1OC | 48.6%
CC(C)(C)OC(=O)N1CCc2c(sc3ncnc(N/N=C/c4ccccc4Br)c23)C1 | 68.2%
Oc1ccc(-c2[nH]c3ccccc3c2-c2nc3ccccc3o2)cc1 | 60.9%
CCOC(=O)c1cc(C(=O)c2cc(OC)c(OC)c(OC)c2)n2ccc(-c3cc[n+](CC(=O)c4cc(OC)c(OC)c(OC)c4)cc3)cc12 | -21.5% (active)
CC(C)N(CCOc1ccc(-c2nc3sccn3c2-c2ccnc(S(C)(=O)=O)n2)cc1)C(C)C | -26.9% (active)
CCn1c(CSc2nc3ccccc3c(=O)n2CCc2ccccc2)n[nH]c1=S | -5% (active)
